# Reference: PubChem BioAssay AID1159580 (chemical genetic matrix, 2015)
# About 2,000 (36%) of roughly 5,500 compounds were called active. About 18% were inconclusive and are not listed. Some of the results follow. Unmarked numbers belong to inactive results. Rule as the data show it: active = normalized growth mostly below about 0.91 (no sharp cut-off); inconclusive = no clear call, values can overlap the other calls; inactive = mostly above about 0.92.
# Experiment: chemical genetic growth profiling, strain panel (AID 1159580);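 also: tested at 20 µM; growth read once vehicle control cultures reached saturation at 30 °C; 1 = growth at the plate median or of vehicle wells; lower values mean less growth of the strain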
# Settings: S. cerevisiae deletion strains, growth OD
smiles,measurement,setting,value
CC1=CC(=O)N(c2ccc(F)c(Cl)c2)C1=O,normalized growth,"locus YAR019C, strain CDC15, hits give low values",0.966
same,normalized growth,"locus YBL105C, strain PKC1, hits give low values",0.974
same,normalized growth,"locus YBR135W, strain CKS1, hits give low values",0.964
same,normalized growth,"locus YBR136W, strain MEC1, hits give low values",0.971
same,normalized growth,"locus YBR160W, strain CDC28, hits give low values",0.975
same,normalized growth,"locus YDL017W, strain CDC7, hits give low values",0.966
same,normalized growth,"locus YDL028C, strain MPS1, hits give low values",0.976
same,normalized growth,"locus YDL101C, strain DUN1, hits give low values",0.76 (active)
same,normalized growth,"locus YDL108W, strain KIN28, hits give low values",0.979
same,normalized growth,"locus YDL132W, strain cdc53, hits give low values",0.986
same,normalized growth,"locus YDL214C, strain PRR2, hits give low values",0.345 (active)
same,normalized growth,"locus YDR052C, strain DBF4, hits give low values",0.978
same,normalized growth,"locus YDR054C, strain cdc34, hits give low values",0.983
same,normalized growth,"locus YDR226W, strain ADK1, hits give low values",0.97
same,normalized growth,"locus YDR477W, strain SNF1, hits give low values",0.376 (active)
same,normalized growth,"locus YER123W, strain YCK3, hits give low values",0.243 (active)
same,normalized growth,"locus YER133W, strain GLC7, hits give low values",0.371 (active)
same,normalized growth,"locus YFL009W, strain cdc4, hits give low values",0.974
same,normalized growth,"locus YFL029C, strain CAK1, hits give low values",0.96
same,normalized growth,"locus YFR003C, strain YPI1, hits give low values",0.975
same,normalized growth,"locus YFR019W, strain FAB1, hits give low values",0.443 (active)
same,normalized growth,"locus YFR028C, strain CDC14, hits give low values",0.967
same,normalized growth,"locus YGR040W, strain KSS1, hits give low values",0.461 (active)
same,normalized growth,"locus YGR052W, strain FMP48, hits give low values",0.387 (active)
same,normalized growth,"locus YGR092W, strain DBF2, hits give low values",0.335 (active)
same,normalized growth,"locus YHR030C, strain SLT2, hits give low values",0.173 (active)
same,normalized growth,"locus YHR079C, strain IRE1, hits give low values",0.195 (active)
same,normalized growth,"locus YHR082C, strain KSP1, hits give low values",0.235 (active)
same,normalized growth,"locus YHR205W, strain SCH9, hits give low values",0.395 (active)
same,normalized growth,"locus YIL147C, strain SLN1, hits give low values",0.975
same,normalized growth,"locus YJL095W, strain BCK1, hits give low values",0.168 (active)
same,normalized growth,"locus YJL128C, strain PBS2, hits give low values",0.953
same,normalized growth,"locus YJL157C, strain FAR1, hits give low values",0.377 (active)
same,normalized growth,"locus YJR016C, strain ILV3, hits give low values",0.987
same,normalized growth,"locus YJR066W, strain TOR1 (second series), hits give low values",0.219 (active)
same,normalized growth,"locus YJR066W, strain TOR1, hits give low values",0.166 (active)
same,normalized growth,"locus YKL048C, strain ELM1, hits give low values",0.474 (active)
same,normalized growth,"locus YKL067W, strain YNK1, hits give low values",0.347 (active)
same,normalized growth,"locus YKL101W, strain HSL1, hits give low values",0.386 (active)
same,normalized growth,"locus YKL193C, strain SDS22, hits give low values",0.974
same,normalized growth,"locus YKL203C, strain TOR2, hits give low values",0.506 (active)
same,normalized growth,"locus YLR113W, strain HOG1, hits give low values",0.335 (active)
same,normalized growth,"locus YLR133W, strain CKI1, hits give low values",0.457 (active)
same,normalized growth,"locus YLR403W, strain SFP1, hits give low values",0.404 (active)
same,normalized growth,"locus YML070W, strain DAK1, hits give low values",0.274 (active)
same,normalized growth,"locus YMR001C, strain CDC5, hits give low values",0.962
same,normalized growth,"locus YMR205C, strain PFK2 (second series), hits give low values",0.407 (active)
same,normalized growth,"locus YMR277W, strain FCP1, hits give low values",0.973
same,normalized growth,"locus YNL006W, strain LST8, hits give low values",0.982
same,normalized growth,"locus YNL020C, strain ARK1, hits give low values",0.477 (active)
same,normalized growth,"locus YNL161W, strain CBK1, hits give low values",0.963
same,normalized growth,"locus YNL183C, strain NPR1, hits give low values",0.156 (active)
same,normalized growth,"locus YNL207W, strain RIO2, hits give low values",0.973
same,normalized growth,"locus YNL222W, strain SSU72, hits give low values",0.973
same,normalized growth,"locus YNL307C, strain MCK1 (second series), hits give low values",0.34 (active)
same,normalized growth,"locus YOL078W, strain AVO1, hits give low values",0.966
same,normalized growth,"locus YOL136C, strain PFK27, hits give low values",0.335 (active)
same,normalized growth,"locus YOR061W, strain CKA2, hits give low values",0.549 (active)
same,normalized growth,"locus YOR119C, strain RIO1, hits give low values",0.524 (active)
same,normalized growth,"locus YOR231W, strain MKK1, hits give low values",0.225 (active)
same,normalized growth,"locus YOR329C, strain SCD5, hits give low values",0.98
same,normalized growth,"locus YPL031C, strain PHO85, hits give low values",0.233 (active)
same,normalized growth,"locus YPL153C, strain RAD53, hits give low values",0.398 (active)
same,normalized growth,"locus YPL204W, strain HRR25, hits give low values",0.455 (active)
same,normalized growth,"locus YPL209C, strain IPL1, hits give low values",0.964
same,normalized growth,"locus YPL256C, strain CLN2, hits give low values",0.206 (active)
same,normalized growth,"locus YPR025C, strain CCL1, hits give low values",0.97
same,normalized growth,"locus YPR106W, strain ISR1, hits give low values",0.974
same,normalized growth,"locus YPR111W, strain DBF20, hits give low values",0.976
same,normalized growth,"strain NNK1, hits give low values",0.973
same,normalized growth,"strain TSCII, hits give low values",0.966
